Measurements: ChEMBL document CHEMBL3988442, “University of Dundee, Small-Polar-MMV Screening Library” (2021)
Screen size: about 48,000 compounds; about 13,000 (27%) showed an effect of 50% or more. The list shows a part of the results.

system: Wolbachia pipientis; test: Anti-Wolbachia Cell-Based Screen; format: functional; parameters: scale not given: in the data most compounds retested in dose-response had high values; settings: 5 µM

| Compound | Percent Effect |
| --- | --- |
| Cc1nc(C(=O)N2CCCC(c3ccc4sc(N)nc4n3)C2)co1 (centres undefined) | 130.6% |
| CC(=O)c1ccc(N2CCC3(CCC(=O)N(C4CC4)C3)CC2)nc1 | 5.2% |
| CCC(=O)NC1CCCN(c2cncc(OCc3ccccc3)n2)C1 (centres undefined) | 109.7% |
| CCCS(=O)(=O)N1C[C@H]2C[C@H](C(=O)N(C)C)[C@@H](C1)O2 | 1.854% |
| CC(C)NC(=O)N[C@H]1C[C@@H](c2nc(-c3ccncc3)no2)N(C)C1 | -7.5% |
| CCNC(=O)C1CCCN1S(=O)(=O)c1sc(=O)[nH]c1C (centres undefined) | -8.251% |
| CCS(=O)(=O)Nc1ccc2c(c1)C1(CCOCC1)CN2C.O=C(O)C(F)(F)F | 89.45% |
| CCc1nc2ccccc2c(=O)n1CC1(O)CCN(C(=O)COC)CC1.Cl | 76.81% |
| FC(F)(F)c1ccc(-c2noc3c2CN(CC2CCCO2)CC3)cc1 (centres undefined) | -4.107% |
| O=C(O)c1c[nH]c2cc(NS(=O)(=O)c3cccc(Cl)c3F)ccc12 | -1.912% |
| CCCNC(=O)NCc1nc(C)c(C)o1 | -5.382% |
| CN1CCn2c(-c3cccc(F)c3)cnc2C12CCN(CC1CC1)CC2.O=C(O)C(F)(F)F.O=C(O)C(F)(F)F.O=C(O)C(F)(F)F | -9.47% |
| Cc1cnccc1CN(C)C1CCN(c2ncnc3[nH]cnc23)CC1 | -3.937% |
| CCC(CNC(=O)Cc1cc(C)on1)Oc1cccc(F)c1 (centres undefined) | 6.278% |
| CCCN1Cc2ccccc2NC(=O)C12CCNC2 (centres undefined) | 105.5% |
| CC(C)CC(=O)N1CC[C@@H]2CN(CC(=O)N(C)C)S(=O)(=O)[C@@H]2CC1 | -34.28% |
| COc1ccccc1C(N)CC(C)C (centres undefined) | -3.152% |
| O=C(NCCO)Nc1c(F)cccc1Oc1ccccc1 | 2.837% |
| CC(C)NC(=O)N1CCN(c2ccc(Cl)nn2)C(=O)C1 | 110.8% |
| O=C(O)C(F)(F)F.O=C1CO[C@@H]2CN(Cc3cccs3)C[C@H]2N1CC1CC1 | 3.643% |
| Cc1cc(CNCC2Cn3nnc(C)c3CO2)oc1C.O=C(O)C(F)(F)F (centres undefined) | -14.18% |
| CCN1CCc2nc(N3CCOCC3)nc(NC(C)C)c2C1 | -4.113% |
| CC(C)Cn1ccnc1CNC(=O)NC(C)(C)c1nccs1 | 4.874% |
| Cc1ccc(CN2CCC(Cc3nnc(CO)n3C)CC2)cc1C | -13.27% |
| CC(C)c1nc(C2CCCN2Cc2ccncc2Cl)no1 (centres undefined) | 81.18% |
| Cc1cc(C2CCC2)nc(N2CCC3(CC2)OCCCC3O)n1 (centres undefined) | -2.811% |
| Cc1cnc(C(=O)NCc2ccnc(N(C)C)c2)cn1 | 122.7% |
| CS(=O)(=O)NCCCNc1ccc(C(F)(F)F)cc1C#N | -7.983% |
| Cn1ccnc1SCc1nc(C(C)(C)NC(=O)OC(C)(C)C)no1 | 4.931% |
